Experimental data taken from ChEMBL document CHEMBL3988442, “University of Dundee, Small-Polar-MMV Screening Library” (2021).
Out of some 69,000 compounds screened, about 1,000 (1.4%) showed an effect of 50% or more. What follows is part of a selection rich in strong results, with near analogues and random picks from the rest.

Tested on: Leishmania donovani
Test: Leishmania intramacrophage assay
Type: functional, organism-based
Parameters: scale not given: in the data most compounds retested in dose-response had high values

In the case of `CCCn1nc(C)c(C(=O)N(C)[C@@H]2CC[C@@H](OC)[C@@H]2O)c1C`, the “Percent Effect” value (30.3 µM, […]) was 19.04%.

In the case of `CC(C(=O)Nc1ccc(N2CCCC2)nc1)n1cccn1` (stereo not given), the “Percent Effect” value (30 µM) was 19.04%.

For `Cc1noc(C)c1CCCNC(=O)C1CCN(C(C)C)CC1`, the “Percent Effect” value (30.3 µM, […]) was 24.48%.

`Cc1nc2cc(CNC(=O)C3CC(=O)N(C4CCCC4)C3)ccc2n1C` (stereo not given) was tested, and the “Percent Effect” value (30.3 µM, […]) was 2.689%.

With `Cc1nc2cc(CNC(=O)C3CC(=O)N(CCN(C)C)C3)ccc2n1C` (stereo not given) the “Percent Effect” value (30.3 µM, […]) was 7.725%.

In the case of `CCN1CC(C(=O)NCc2ccc3c(c2)nc(C)n3C)CCC1=O` (stereo not given), the “Percent Effect” value (30.3 µM, […]) was 73.45%.

For `CC(C)c1cc(C(=O)O)nc2[nH]c(=O)[nH]c(=O)c12`, the “Percent Effect” value (30.3 µM, […]) was -5.63%.

`CCCc1nc(CN2CCCN(Cc3nccn3C)CC2)no1` was tested, and the “Percent Effect” value (30 µM) was 36.47%.

For `O=C(c1cc[nH]n1)N1CCc2ccc(S(=O)(=O)N3CCOCC3)cc2C1`, the “Percent Effect” value (30.3 µM, […]) was 52.38%.

For `O=C(c1ccc[nH]1)N1CCc2cc(S(=O)(=O)N3CCOCC3)ccc2C1`, the “Percent Effect” value (30.3 µM, […]) was 17.1%.

In the case of `O=C(c1ccc[nH]1)N1CCc2ccc(S(=O)(=O)N3CCOCC3)cc2C1`, the “Percent Effect” value (30.3 µM, […]) was -1.46%.

With `CCc1noc(CNc2nc(-c3cccnc3)nc3c2CCNCC3)n1` the “Percent Effect” value (30.3 µM, […]) was 27.11%.

In the case of `CN(CC1CCCO1)c1nc(-c2cccnc2)nc2c1CCNCC2` (stereo not given), the “Percent Effect” value (30.3 µM, […]) was 34.58%.

In the case of `Cl.NC1CCc2nc(-c3cccnc3)nc(Nc3ccc(F)cc3)c2C1` (stereo not given), the “Percent Effect” value (30.3 µM, […]) was 94.83%.

For `c1cncc(-c2nc3c(c(NCC4(c5ccncc5)CC4)n2)CCC3)c1`, the “Percent Effect” value (30.3 µM, […]) was 33.94%.

`CC(O)CNc1nc(-c2cccnc2)nc2c1CCC2` (stereo not given) was tested, and the “Percent Effect” value (30.3 µM, […]) was 13.01%.

`CNS(=O)(=O)CC(=O)NC(C)Cc1ccc(-c2ccccc2)cc1` (stereo not given) was tested, and the “Percent Effect” value (30.3 µM, […]) was 32.54%.

`CN(CCN(C)S(=O)(=O)CC1CCOCC1)c1ccccc1` was tested, and the “Percent Effect” value (30.3 µM, […]) was 4.21%.

`Fc1ccccc1NCc1nc2n(n1)CCCCC2` was tested, and the “Percent Effect” value (30.3 µM, […]) was -12.91%.

`CC(=O)N1CCC2(C=C(C(=O)NC3CC3)c3ccccc32)CC1` was tested, and the “Percent Effect” value (30.3 µM, […]) was 1.849%.

`O=C(C1=CC2(CCNCC2)c2ccccc21)N1CCCC1` was tested, and the “Percent Effect” value (30 µM, 30.03 µM) was -18.75%.

For `O=C(Nc1ccccc1)C1=CC2(CCNCC2)c2ccccc21`, the “Percent Effect” value (30 µM, 30.03 µM) was 52.55%.

`Cc1nn(CCn2ccnc2-c2cc3n(n2)CCCNC3)c(C)c1Cl` was tested, and the “Percent Effect” value (30 µM, 30.03 µM) was 27.54%.

For `COc1ccc(CN2CCCCCC2c2cccs2)c(OC)c1` (stereo not given), the “Percent Effect” value (30.3 µM, […]) was 16.39%.

`Cc1nc(C2CCCN(C(=O)c3cc(-c4ccccc4)[nH]n3)C2)no1` (stereo not given) was tested, and the “Percent Effect” value (30.3 µM, […]) was 9.064%.

In the case of `CC(C)CCN1CC2(CCN(C(=O)C3(C)CCCCO3)CC2)OC1=O` (stereo not given), the “Percent Effect” value (30.3 µM, […]) was 6.725%.

For `COc1ccc(C2=Nn3c(CN)nnc3-c3ccccc3C2)cc1`, the “Percent Effect” value (30.3 µM, […]) was 36.2%.

With `COc1ccc(C2=Nn3c(CCN)nnc3-c3ccccc3C2)cc1` the “Percent Effect” value (30.3 µM, […]) was 89.23%.

`COc1ccc(C2=Nn3c(CCCN)nnc3-c3ccccc3C2)cc1` was tested, and the “Percent Effect” value (30.3 µM, […]) was 30.64%.

With `CC(=O)N1CCc2c(nc(N(C)C)nc2NCCCn2ccnc2)C1` the “Percent Effect” value (30.3 µM, […]) was -10.69%.

With `CN(C)CCN1C[C@@H]2CN(C(=O)C3CCOC3)C[C@@H]2C1=O.O=C(O)C(F)(F)F` (stereo not given in full) the “Percent Effect” value (30.3 µM, […]) was -26.31%.

With `Cc1cc(C(=O)N2CCC3(CCC(=O)N(CC(N)=O)C3)CC2)ccc1O` the “Percent Effect” value (30.3 µM, […]) was 11.98%.

In the case of `CC(=O)N1CCC(NC(=O)c2cc(S(N)(=O)=O)ccc2C)CC1`, the “Percent Effect” value (30.3 µM, […]) was -1.924%.

In the case of `Cc1ccc(S(N)(=O)=O)cc1C(=O)NC1CCCC1`, the “Percent Effect” value (30.3 µM, […]) was 54.24%.

For `Cc1ccc(S(N)(=O)=O)cc1C(=O)NC1CCCN(C)C1` (stereo not given), the “Percent Effect” value (30.3 µM, […]) was 17.05%.

With `CNC(=O)CN(C)C(=O)c1cc(Cl)c(Cl)n1C` the “Percent Effect” value (30.3 µM, […]) was 1.638%.

In the case of `NC(=O)N1CCC(C(=O)NC2CCc3nccn3C2)CC1` (stereo not given), the “Percent Effect” value (30.3 µM, […]) was -91.03%.

With `C=Cc1cccc(CN2CCCn3nc(CNS(C)(=O)=O)cc3C2)c1` the “Percent Effect” value (30.3 µM, […]) was 8.14%.

For `Fc1cnc(N2C[C@@H](OCC3CCOCC3)[C@H]3OCCC[C@H]32)nc1.O=C(O)C(F)(F)F`, the “Percent Effect” value (30.3 µM, […]) was 63.79%.

`O=C(O)C(F)(F)F.c1cnc(N2CCO[C@H]3[C@H](OCC4CCOCC4)CC[C@@H]32)nc1` was tested, and the “Percent Effect” value (30.3 µM, […]) was 26.14%.

In the case of `Fc1cnc(N2CCO[C@H]3[C@H](OCC4CCOCC4)CC[C@@H]32)nc1.O=C(O)C(F)(F)F`, the “Percent Effect” value (30.3 µM, […]) was 42.92%.

`N[C@@H]1CCN(Cc2ccccc2CS(=O)(=O)c2ccccc2)C[C@H]1O` was tested, and the “Percent Effect” value (30.3 µM, […]) was 11.27%.

In the case of `O=S(=O)(Cc1ccccc1CN1CC[C@H](CO)[C@H](O)C1)c1ccccc1`, the “Percent Effect” value (30.3 µM, […]) was 22.14%.

For `NC1CCCCN(Cc2ccccc2CS(=O)(=O)c2ccccc2)C1` (stereo not given), the “Percent Effect” value (30.3 µM, […]) was 64.11%.

In the case of `Cc1cnn(C2CN(Cc3nc(-c4ccccn4)no3)C2)c1`, the “Percent Effect” value (30 µM) was -31.22%.

With `O=S(=O)(c1ccccc1)N1CCCN(CCCn2ccnc2)CC1` the “Percent Effect” value (30 µM, 30.03 µM) was 52.87%.

`O=S(=O)(c1ccccc1)N1CCN(CCn2ccnc2)CC1` was tested, and the “Percent Effect” value (30 µM, 30.03 µM) was 0.5728%.

For `Cc1ccc(S(=O)(=O)N2CCN(CCCn3ccnc3)CC2)cc1`, the “Percent Effect” value (30.3 µM, […]) was 3.879%.

`CCc1cc(=O)[nH]c2nnc(SCC(=O)NC(C)C)n12` was tested, and the “Percent Effect” value (30.3 µM, […]) was -15.02%.

`COc1ccc(C(=O)N2CC[C@@]3(O)CCCC[C@H]3C2)cc1OC` was tested, and the “Percent Effect” value (30.3 µM, […]) was 15.68%.

For `Cc1ccc2cc(C3(O)CCN(C(=O)CSC(C)C)CC3)ccc2n1`, the “Percent Effect” value (30.3 µM, […]) was 27.25%.

With `Cc1nc(C2CCCNC2)nc2c1CCCN2Cc1ccccn1.Cl.Cl` (stereo not given) the “Percent Effect” value (30.3 µM, […]) was 30.18%.

In the case of `CNc1cc(-c2ccccc2CN)c2cc[nH]c2n1`, the “Percent Effect” value (30.3 µM, […]) was 31.34%.

With `CNc1cc(-c2ccc(COCCN)cc2)c2cc[nH]c2n1` the “Percent Effect” value (30.3 µM, […]) was -14.52%.

With `CNc1cc(-c2cccc(CN)c2)c2cc[nH]c2n1` the “Percent Effect” value (30.3 µM, […]) was 52.08%.

For `C=C(C)CN1CCC(C(=O)c2cc(F)ccc2F)CC1`, the “Percent Effect” value (30 µM) was 41.7%.

`Cc1cccc2c1nc(CCO)n2-c1ccc(C(=O)N2CCOCC2)o1` was tested, and the “Percent Effect” value (30.3 µM, […]) was 26.23%.

In the case of `CC(=O)N1N=C(COc2ccc(C)cc2)OC1c1ccc(N(C)C)cc1` (stereo not given), the “Percent Effect” value (30.3 µM, […]) was 54.92%.

In the case of `COc1ccc(C2OC(COc3ccc(C)cc3)=NN2C(C)=O)cc1` (stereo not given), the “Percent Effect” value (30.3 µM, […]) was 8.051%.

For `COCCNc1nc(N2CCOCC2)nc2nccnc12`, the “Percent Effect” value (30.3 µM, […]) was 21.04%.

For `CC(C)=CCN1CCN(C(=O)C2CC2)CC1`, the “Percent Effect” value (30.3 µM, […]) was -4.864%.

In the case of `COc1ccccc1CC(NC(=O)N1CCC[C@@H]1CO)C(C)C` (stereo not given in full), the “Percent Effect” value (30.3 µM, […]) was 9.914%.

`CN(C)CC(C)(O)CNC(=O)Nc1sc2ccccc2c1Cl` (stereo not given) was tested, and the “Percent Effect” value (30.3 µM, […]) was 53.76%.

For `CS(=O)(=O)CCNC(=O)Nc1sc2ccccc2c1Cl`, the “Percent Effect” value (30.3 µM, […]) was -48.56%.

For `CN(C)C(=O)CCNC(=O)Nc1sc2ccccc2c1Cl`, the “Percent Effect” value (30.3 µM, […]) was -8.505%.
